The supplement of paper PMC7669877
± gives the uncertainty stated by the source.

Test system: Candidatus Liberibacter solanacearum in potato hairy roots
Assay: relative CLso titer (% of untreated control); higher = less inhibition of bacterial titer
Details: 10 µM; 72 h
Procedure: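 Primary screen of ~220 Spectrum collection (MicroSource) compounds at 10 µM (0.1% DMSO) on Candidatus Liberibacter solanacearum-infected potato hairy roots in multi-well plates (Gamborg B-5 medium, vacuum infiltrated, 21 °C, dark, 72 h). CLso titer was measured by qPCR of 16S rDNA normalised to potato RPL2 (2^-ddCq), pairwise-standardised against untreated controls, averaged over two biological replicates and expressed as % of untreated.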

Compound	relative CLso titer [%]
CNC(=C[N+](=O)[O-])NCCSCc1ccc(CN(C)C)o1	109 ± 2.3
Cc1ccc(S(=O)(=O)NC(=O)NN2CCCCCC2)cc1	83.2 ± 12
CCCCNc1cc(C(=O)O)cc(S(N)(=O)=O)c1Oc1ccccc1	105 ± 14
Clc1ccccc1C(c1ccccc1)(c1ccccc1)n1ccnc1	65.3 ± 14
C#C[C@]1(O)CC[C@H]2[C@@H]3CCC4=Cc5oncc5C[C@]4(C)[C@H]3CC[C@@]21C	154 ± 40
CC(C)(Sc1cc(C(C)(C)C)c(O)c(C(C)(C)C)c1)Sc1cc(C(C)(C)C)c(O)c(C(C)(C)C)c1	102 ± 13
Cn1c([N+](=O)[O-])cnc1COC(N)=O	81.53 ± 0.13
Nc1ccc(C(=O)O)cc1	67.7 ± 7.7
CN(C)c1cnccn1	120 ± 27
C[N+](C)(C)CCOC(N)=O	41.99 ± 0.24
CN(C)CC[C@@H](c1ccc(Cl)cc1)c1ccccn1	48.1 ± 3.8
Nc1ncn([C@@H]2O[C@H](CO)[C@@H](O)[C@H]2O)c(=O)n1	64.8 ± 5.8
Oc1c(Cl)cc(Cl)cc1Sc1cc(Cl)cc(Cl)c1O	55.8 ± 6.5
COc1ccc(C(=O)c2ccccc2O)c(O)c1	86.9 ± 3.5
C=C1c2cccc(O)c2C(=O)C2=C(O)[C@]3(O)C(=O)C(C(N)=O)=C(O)[C@@H](N(C)C)[C@@H]3[C@@H](O)[C@H]12	79.1 ± 26
Clc1ccc(COC(Cn2ccnc2)c2ccc(Cl)cc2Cl)cc1 (stereo not given)	101 ± 35
C1CCN2C[C@@H]3C[C@@H](CN4CCCC[C@@H]34)[C@H]2C1	93.9 ± 8
Cn1nnnc1SCC1=C(C(=O)O)N2C(=O)[C@@H](NC(=O)[C@H](O)c3ccccc3)[C@H]2SC1	133 ± 14
C[C@H]1O[C@H](O[C@H]2[C@H](O)[C@@H](O)[C@@H](O[C@H]3[C@H](O)[C@@H](O)C(O)O[C@@H]3CO)O[C@@H]2CO)[C@H](O)[C@@H](O)[C@@H]1N[C@H]1C=C(CO)[C@@H](O)[C@H](O)[C@H]1O (stereo not given in full)	135 ± 70
CC1(C)[C@@H](OC(=O)CCC(=O)O)CC[C@]2(C)[C@H]3C(=O)C=C4[C@@H]5C[C@@](C)(C(=O)O)CC[C@]5(C)CC[C@@]4(C)[C@]3(C)CC[C@@H]12	132 ± 30

Compound	relative CLso titer [%]
CC(=O)Oc1cc2c(s1)CCN(C(C(=O)C1CC1)c1ccccc1F)C2 (stereo not given)	55.4 ± 2.9
NCCCC[C@H](N[C@@H](CCc1ccccc1)C(=O)O)C(=O)N1CCC[C@H]1C(=O)O	105 ± 33
NCCc1ccc(O)c(O)c1	117 ± 26
CC1(C)OC(=O)NC1=O	65.8 ± 3.9
CC1(C)S[C@@H]2[C@H](NC(=O)C(C(=O)O)c3ccccc3)C(=O)N2[C@H]1C(=O)O (stereo not given in full)	43.3 ± 14
CN(C)CCOC(c1ccc(Cl)cc1)c1ccccn1 (stereo not given)	35.2 ± 4.8
C[C@@H]1C[C@H]2[C@@H]3CCC4=CC(=O)C=C[C@]4(C)[C@@]3(F)[C@@H](O)C[C@]2(C)[C@@]1(O)C(=O)CO	196 ± 16
CCN(CCCCOC(=O)c1ccc(OC)c(OC)c1)C(C)Cc1ccc(OC)cc1 (stereo not given)	94.6 ± 34
CCC[C@@H]1C[C@@H](C(=O)N[C@@H]([C@H]2O[C@H](SC)[C@H](O)[C@@H](O)[C@H]2O)[C@H](C)Cl)N(C)C1	80.1 ± 32
Cc1onc(-c2ccccc2Cl)c1C(=O)N[C@@H]1C(=O)N2[C@@H]1SC(C)(C)[C@@H]2C(=O)O	46.2 ± 1.5
C[C@H]1O[C@@H](O[C@H]2[C@@H](O)C[C@H](O[C@H]3[C@@H](O)C[C@H](O[C@H]4CC[C@@]5(C)[C@H](CC[C@@H]6[C@@H]5CC[C@]5(C)[C@@H](C7=CC(=O)OC7)CC[C@]65O)C4)O[C@@H]3C)O[C@@H]2C)C[C@H](O)[C@@H]1O	231 ± 140
Cc1cccc(Nc2ccccc2C(=O)O)c1C	98.7 ± 20
CO[C@@]12[C@H](COC(N)=O)C3=C(C(=O)C(C)=C(N)C3=O)N1C[C@@H]1N[C@@H]12	85 ± 10
CN1CCN(CC(=O)N2c3ccccc3C(=O)Nc3cccnc32)CC1	56.9 ± 5.4
O=C(O)c1ccccc1C(=O)Nc1ccc(S(=O)(=O)Nc2nccs2)cc1	102 ± 3.3
CCN(CCCc1ccccc1)CCCc1ccccc1	66.9 ± 21
CC(C)(Oc1ccc(CCNC(=O)c2ccc(Cl)cc2)cc1)C(=O)O	153 ± 64
CCN(CC)C(=O)N1CCN(C)CC1	106 ± 9.8
NC(=O)N1c2ccccc2C=Cc2ccccc21	58.7 ± 10
C[C@H]1O[C@@H](O[C@H]2[C@@H](O)C[C@H](O[C@H]3[C@@H](O)C[C@H](O[C@H]4CC[C@@]5(C)[C@H](CC[C@@H]6[C@@H]5C[C@@H](O)[C@]5(C)[C@@H](C7=CC(=O)OC7)CC[C@]65O)C4)O[C@@H]3C)O[C@@H]2C)C[C@H](O)[C@@H]1O	86.7 ± 7.9
